Source: PubChem BioAssay (NCATS)
Inconclusive results are not listed. A number with no mark means an inactive call. Activity calls are given as the source filed them. Calls follow the shape of the dose curve; as a rule, active = well fitted cell-killing curve with a large enough effect; inconclusive = small, poorly fitted or top-dose-only effect, or effect the other way; inactive = no such curve, though single readings can be large or run the other way.

assay: Viability qHTS for spleen associated tyrosine kinase inhibitor (SYKi) drug resistant MV4-11 cells (AID 1963824); conditions: SYKi-resistant MV4-11 viability, CellTiter-Glo, 72 h; series mostly up to 45 µM; also: nearly all actives have a fitted effect of over 35% in size
In short: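 SYK-inhibitor-resistant MV4-11 AML cells were seeded at 500 per well onto compound and cultured 72 hours (37 °C, 5% CO2). CellTiter-Glo was then added, and after 10 min at room temperature, luminescence gave viability.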
Potency is read from the fitted curve at half-maximal effect.

| SMILES | Potency | viability, % of control |
| --- | --- | --- |
| CC(=O)c1cc(C(=O)N[C@@H](C)Cn2ccc(-c3ccc(C#N)c(Cl)c3)n2)[nH]n1 | 14.6 µM (active) | – |
| C=C1C(=O)O[C@H]2C1CCC(C)=C1C(=O)C=C(C)[C@@]12O (stereo partly drawn) | 8.2 µM (active) | – |
| O=C(/C=C/c1ccc(O)cc1)OC[C@H]1O[C@H](O[C@@]2(CO)O[C@@H](CO)[C@H](O)[C@H]2O)[C@H](O)[C@@H](O)[C@@H]1O | inactive | – |
| C/C=C/C=C/C(O)=C1\C(O)=C(C)C(=O)[C@@]2(C)OC(=O)[C@@](C)(NC(=O)/C=C/C(=O)O)[C@@H]12 | inactive | – |
| COc1ccc([C@H]2CNC(=O)C2)cc1OC1CCCC1 | inactive | – |
| CC[C@@H]1[C@H]2CCCCN3C(=O)C[C@H]([C@@H]4[C@H]1OC(=O)[C@H]4C)[C@@H]23 | inactive | – |
| Nc1ccn([C@H]2O[C@@H](CO)[C@H](O)[C@H]2O)c(=O)n1 | 1.46 µM (active) | – |
| CCCCCCCCCCCCCC#CC(=O)[C@@H]1COC(C)(C)N1C(=O)OC(C)(C)C | inactive | – |
| CN(CCOc1ccc(-c2ccc3c(c2)OCO3)cc1C(C)(C)C)CC(=O)O | 16.6 µM (active) | – |
| CC1C(=O)CC2C3C(O)CC(C(=O)O)C12CC3(C)C (stereo not drawn) | 20.6 µM (active) | – |
| C[C@@H]1C[C@@H](O)[C@@]2(CO)C(CO)=CCC[C@@H]2[C@@]12C[C@@H](c1ccoc1)OC2=O | inactive | – |
| O=C1NC(=O)/C(=C\c2ccc3c(c2)OC(F)(F)O3)S1 | 14.6 µM (active) | – |
| CC1OC(OC2C(CO)OC(OCC3OC(OC(=O)C45CCC(C)(C)CC4C4=CCC6C7(C)CCC(OC8OC(CO)C(O)C(OC9OC(CO)C(O)C(O)C9O)C8O)C(C)(C)C7CCC6(C)C4(C)CC5)C(O)C(O)C3O)C(O)C2O)C(O)C(O)C1OC1OC(CO)C(O)C(O)C1O (stereo not drawn) | – | 88.5% [at 9.25 µM] |
| NS(=O)(=O)c1ccc(NC(=S)N2CCN(C/C=C/c3ccccc3)CC2)cc1 | 14.8 µM (active) | – |
| CCCCCCCCCCC(O)C1C=CC2C(=O)N(c3ccccc3)C(=O)C2N1Nc1ccc([N+](=O)[O-])cc1 (stereo not drawn) | 11.6 µM (active) | – |
| C[C@@H]1CCC2C(C)(C)[C@H](O)CC[C@]2(C)[C@@]12Cc1c(O)cc3c(c1O2)CN([C@@H](CCC(=O)O)C(=O)O)C3=O (stereo partly drawn) | inactive | – |
| CC(C)(C)c1ccc(-c2nc3ccccc3[nH]2)cc1 | 3.99 µM (active) | – |

| SMILES | Potency | viability, % of control |
| --- | --- | --- |
| C[C@H](C(=O)NC1CCCC1)N(C(=O)Cn1nnc(-c2ccc3c(c2)OCO3)n1)C1CCCCC1 | 2.91 µM (active) | – |
| CN1CCC(c2cn(C)c3ccc(OS(=O)(=O)c4c(F)cccc4F)cc23)CC1 | 14.6 µM (active) | – |
| c1cc(NC2CCNCC2)nc(-c2cnc3ccccn23)c1 | 0.0206 µM (active) | – |
| Fc1ccc(C(c2ccc(F)cc2)N2CCN(C/C=C/c3ccccc3)CC2)cc1 | 21.1 µM (active) | – |
| C=C1CC[C@]2(C(=O)O[C@@H]3O[C@H](CO)[C@@H](O)[C@H](O)[C@H]3O)CC[C@]3(C)C(=CCC4[C@@]5(C)C[C@H](O)[C@@H](O[C@@H]6O[C@H](C(=O)O)[C@@H](O)[C@H](O)[C@H]6O)[C@](C)(C=O)C5CC[C@]43C)C2C1 (stereo partly drawn) | – | 87.9% [at 9.25 µM] |
| C=C1C(=O)OC[C@@H]1C/C=C(\C)CC1CC(C)C(=O)O1 (stereo partly drawn) | 13 µM (active) | – |
| CCC(C)/C=C(C)/C=C/C1=CC2=C(Cl)C(=O)C(C)(OC(C)=O)C(=O)C2=CN1C(CCC(=O)O)C(=O)O (stereo not drawn) | inactive | – |
| COc1cccc(CNC(=O)Nc2nc(-c3ccncc3)cs2)c1 | 18.4 µM (active) | – |
| COC(=O)c1ccc(O[C@@H]2O[C@H](CO)[C@@H](O)[C@H](O)[C@H]2O)c(OC)c1 | inactive | – |
| CC(=O)OC1CC(=O)C2(C)C3CC4=C(OC(C)CC4=O)OC3(C)CCC2C1(C)C (stereo not drawn) | inactive | – |
| COc1c(OC2OC(CO)C(O)C(O)C2O)ccc(O)c1C(=O)OCc1ccccc1O[C@@H]1O[C@H](CO)[C@@H](O)[C@H](O)[C@H]1O (stereo partly drawn) | inactive | – |
| C=C1CC2OC(=O)C(COC)C2C(OC(=O)/C(C)=C\C)CC2(C)OC1=CC2=O (stereo not drawn) | 0.805 µM (active) | – |
| COc1cc(O)c2c(=O)c(O)c(-c3ccc(O)c(O)c3)oc2c1 | 8.2 µM (active) | – |
| O=C(/C=C/n1cnc(-c2cc(C(F)(F)F)cc(C(F)(F)F)c2)n1)NNc1cnccn1 | 1.46 µM (active) | – |
| CC(C)[C@H]1CCC(CO)=C[C@@H]1/C=C(\CO)C(=O)O | inactive | – |
| COC1CC(O[C@H]2CC[C@@]3(C)C(=CC[C@]4(O)C3[C@H](O)[C@@H](O)[C@]3(C)[C@@H]([C@H](C)O)CC[C@@]34O)C2)OC(C)C1OC1CC(OC)C(OC2CC(OC)C(OC3OC(C)C(OC4OC(CO)C(O)C(O)C4O)C(OC)C3O)C(C)O2)C(C)O1 (stereo partly drawn) | – | 76.2% [at 9.25 µM] |
